About 2,000 (36%) of roughly 5,500 compounds were called active. Not shown: some 18% with an inconclusive outcome. Some of the results follow. A number with no mark means an inactive call. Rule as the data show it: active = normalized growth mostly below about 0.91 (no sharp cut-off); inconclusive = no clear call, values can overlap the other calls; inactive = mostly above about 0.92.
Test: chemical genetic growth profiling, strain panel (AID 1159580);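 also: tested at 20 µM; growth read once vehicle control cultures reached saturation at 30 °C; 1 = growth at the plate median or of vehicle wells; lower values mean less growth of the strain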
Conditions: S. cerevisiae deletion strains, growth OD

Question: Which results are given for COc1cccc2c1CCC1CC(=O)CCC21C (stereo unspecified)?
Answer: normalized growth (locus YAL021C, strain ccr4, active compounds read low): 0.99; normalized growth (locus YAL026C, strain drs2, active compounds read low): 0.994; normalized growth (locus YAL030W, strain snc1, active compounds read low): 0.991; normalized growth (locus YBL061C, strain skt5, active compounds read low): 1; normalized growth (locus YBR009C, strain hhf1, active compounds read low): 0.996; normalized growth (locus YBR021W, strain FUR4, active compounds read low): 0.92; normalized growth (locus YBR023C, strain chs3, active compounds read low): 0.993; normalized growth (locus YBR171W, strain sec66, active compounds read low): 0.985; normalized growth (locus YBR229C, strain ROT2, active compounds read low): 0.992; normalized growth (locus YBR231C, strain swc5, active compounds read low): 0.996; normalized growth (locus YBR279W, strain paf1, active compounds read low): 0.988; normalized growth (locus YCL011C, strain gbp2, active compounds read low): 1; normalized growth (locus YCL016C, strain dcc1, active compounds read low): 0.995; normalized growth (locus YCL029C, strain bik1, active compounds read low): 0.955; normalized growth (locus YCL061C, strain MRC1, active compounds read low): 0.996; normalized growth (locus YCL069W, strain vba3, active compounds read low): 0.994; normalized growth (locus YCR088W, strain abp1, active compounds read low): 0.993; normalized growth (locus YDL005C, strain med2, active compounds read low): 1; normalized growth (locus YDL035C, strain GPR1, active compounds read low): 0.982; normalized growth (locus YDL040C, strain nat1, active compounds read low): 0.992; normalized growth (locus YDL074C, strain BRE1, active compounds read low): 0.931; normalized growth (locus YDL101C, strain DUN1, active compounds read low): 0.986; normalized growth (locus YDL134C, strain PPH21, active compounds read low): 0.956; normalized growth (locus YDL185W, strain tfp1, active compounds read low): 0.953; normalized growth (locus YDL192W, strain arf1, active compounds read low): 0.936; normalized growth (locus YDR001C, strain nth1, active compounds read low): 0.984; normalized growth (locus YDR069C, strain doa4, active compounds read low): 1.01; normalized growth (locus YDR101C, strain arx1, active compounds read low): 0.983; normalized growth (locus YDR137W, strain rgp1, active compounds read low): 0.998; normalized growth (locus YDR159W, strain sac3, active compounds read low): 1.02; normalized growth (locus YDR162C, strain NBP2, active compounds read low): 0.919; normalized growth (locus YDR195W, strain ref2): 1.07; normalized growth (locus YDR297W, strain sur2, active compounds read low): 1; normalized growth (locus YDR318W, strain mcm21, active compounds read low): 0.937; normalized growth (locus YDR334W, strain swr1, active compounds read low): 1; normalized growth (locus YDR335W, strain msn5, active compounds read low): 1; normalized growth (locus YDR388W, active compounds read low): 0.948; normalized growth (locus YDR392W, strain spt3, active compounds read low): 0.873; normalized growth (locus YDR502C, strain sam2, active compounds read low): 0.912 (active); normalized growth (locus YEL003W, strain gim4, active compounds read low): 0.981; normalized growth (locus YEL037C, strain rad23, active compounds read low): 0.992; normalized growth (locus YEL061C, strain CIN8 (second series), active compounds read low): 0.995; normalized growth (locus YEL061C, strain CIN8, active compounds read low): 0.987; normalized growth (locus YER015W, strain faa2, active compounds read low): 1; normalized growth (locus YER016W, strain bim1, active compounds read low): 0.994; normalized growth (locus YER110C, active compounds read low): 0.934; normalized growth (locus YER111C, strain swi4, active compounds read low): 0.994; normalized growth (locus YER155C, strain BEM2 (second series), active compounds read low): 0.944; normalized growth (locus YER155C, strain BEM2, active compounds read low): 0.982; normalized growth (locus YER167W, strain BCK2, active compounds read low): 0.993; normalized growth (locus YFR010W, strain ubp6, active compounds read low): 1; normalized growth (locus YGL078C, strain dbp3, active compounds read low): 0.983; normalized growth (locus YGL086W, strain mad1, active compounds read low): 0.922 (active); normalized growth (locus YGL167C, strain pmr1, active compounds read low): 1; normalized growth (locus YGL173C, strain kem1, active compounds read low): 0.987; normalized growth (locus YGL227W, strain vid30, active compounds read low): 0.998; normalized growth (locus YGL240W, strain doc1, active compounds read low): 0.982; normalized growth (locus YGL248W, strain PDE1, active compounds read low): 0.975; normalized growth (locus YGL253W, strain hxk2, active compounds read low): 1; normalized growth (locus YGR135W, strain pre9, active compounds read low): 0.886 (active); normalized growth (locus YGR229C, strain SMI1, active compounds read low): 0.991; normalized growth (locus YGR252W, strain gcn5, active compounds read low): 0.777; normalized growth (locus YHR013C, strain ard1, active compounds read low): 0.976; normalized growth (locus YHR027C, strain rpn1, active compounds read low): 1.02; normalized growth (locus YHR030C, strain SLT2, active compounds read low): 0.991; normalized growth (locus YHR079C, strain IRE1 (second series), active compounds read low): 0.955; normalized growth (locus YHR094C, strain hxt1, active compounds read low): 0.948; normalized growth (locus YHR129C, strain ARP1, active compounds read low): 0.977; normalized growth (locus YHR142W, strain chs7, active compounds read low): 0.981; normalized growth (locus YHR200W, strain rpn10, active compounds read low): 0.941; normalized growth (locus YIL066C, strain RNR3, active compounds read low): 0.968; normalized growth (locus YIL073C, strain SPO22, active compounds read low): 0.887; normalized growth (locus YIL125W, strain kgd1, active compounds read low): 0.977; normalized growth (locus YIR030C, strain dcg1, active compounds read low): 0.962; normalized growth (locus YJL092W, strain hpr5, active compounds read low): 0.994; normalized growth (locus YJL095W, strain BCK1 (second series), active compounds read low): 0.99; normalized growth (locus YJL095W, strain BCK1, active compounds read low): 0.91; normalized growth (locus YJL115W, strain asf1, active compounds read low): 1; normalized growth (locus YJL129C, strain trk1, active compounds read low): 0.939; normalized growth (locus YJL134W, strain LCB3, active compounds read low): 0.981; normalized growth (locus YJL154C, strain vps35, active compounds read low): 0.995; normalized growth (locus YJL164C, strain tpk1, active compounds read low): 0.989; normalized growth (locus YJL166W, strain qcr8, active compounds read low): 0.991; normalized growth (locus YJL168C, strain set2, active compounds read low): 0.963; normalized growth (locus YJL187C, strain SWE1 (second series), active compounds read low): 0.963; normalized growth (locus YJL187C, strain SWE1, active compounds read low): 1.01; normalized growth (locus YKL009W, strain mrt4, active compounds read low): 0.97; normalized growth (locus YKL068W, active compounds read low): 0.969; normalized growth (locus YKL085W, strain MDH1 (second series), active compounds read low): 0.966; normalized growth (locus YKL085W, strain MDH1, active compounds read low): 0.966; normalized growth (locus YKL160W, strain elf1, active compounds read low): 0.98; normalized growth (locus YKL190W, strain CNB1, active compounds read low): 0.993; normalized growth (locus YKR001C, strain vps1, active compounds read low): 0.914; normalized growth (locus YKR026C, strain gcn3, active compounds read low): 0.992; normalized growth (locus YKR091W, strain srl3, active compounds read low): 0.988; normalized growth (locus YLL001W, strain dnm1, active compounds read low): 0.994; normalized growth (locus YLL026W, active compounds read low): 0.999; normalized growth (locus YLL041C, strain sdh2, active compounds read low): 0.99; normalized growth (locus YLR027C, strain aat2, active compounds read low): 0.985; normalized growth (locus YLR039C, strain RIC1, active compounds read low): 0.974; normalized growth (locus YLR058C, strain SHM2, active compounds read low): 0.982; normalized growth (locus YLR102C, strain apc9, active compounds read low): 0.961; normalized growth (locus YLR221C, strain rsa3, active compounds read low): 1.01; normalized growth (locus YLR258W, strain gsy2, active compounds read low): 0.983; normalized growth (locus YLR262C, strain YPT6 (second series), active compounds read low): 1; normalized growth (locus YLR268W, strain sec22, active compounds read low): 0.963; normalized growth (locus YLR320W, strain mms22, active compounds read low): 0.977; normalized growth (locus YLR330W, strain CHS5, active compounds read low): 0.98; normalized growth (locus YLR342W, strain FKS1, active compounds read low): 0.994; normalized growth (locus YLR357W, strain rsc2, active compounds read low): 1.01; normalized growth (locus YLR370C, strain arc18, active compounds read low): 0.987; normalized growth (locus YLR371W, strain rom2, active compounds read low): 0.965; normalized growth (locus YLR384C, strain iki3, active compounds read low): 0.999; normalized growth (locus YLR418C, strain cdc73, active compounds read low): 0.812 (active); normalized growth (locus YML016C, strain PPZ1, active compounds read low): 0.978; normalized growth (locus YML032C, strain rad52, active compounds read low): 0.946; normalized growth (locus YML120C, strain ndi1, active compounds read low): 0.987; normalized growth (locus YML124C, strain tub3, active compounds read low): 0.969; normalized growth (locus YMR058W, strain fet3, active compounds read low): 0.995; normalized growth (locus YMR078C, strain ctf18, active compounds read low): 0.95; normalized growth (locus YMR125W, strain sto1, active compounds read low): 0.995; normalized growth (locus YMR129W, active compounds read low): 0.991; normalized growth (locus YMR205C, strain PFK2, active compounds read low): 0.982; normalized growth (locus YMR223W, strain ubp8, active compounds read low): 0.947; normalized growth (locus YMR231W, strain pep5, active compounds read low): 0.99; normalized growth (locus YMR263W, strain SAP30, active compounds read low): 0.965; normalized growth (locus YMR307W, strain GAS1, active compounds read low): 0.849; normalized growth (locus YNL067W, strain RPL9B, active compounds read low): 0.968; normalized growth (locus YNL071W, strain lat1, active compounds read low): 0.985; normalized growth (locus YNL209W, strain ssb2, active compounds read low): 0.992; normalized growth (locus YNL233W, strain BNI4, active compounds read low): 0.937; normalized growth (locus YNL248C, strain rpa49, active compounds read low): 0.998; normalized growth (locus YNL250W, strain rad50, active compounds read low): 0.952; normalized growth (locus YNL271C, strain bni1, active compounds read low): 0.962; normalized growth (locus YNL298W, strain CLA4, active compounds read low): 0.959; normalized growth (locus YNL307C, strain MCK1, active compounds read low): 0.917; normalized growth (locus YNL322C, strain KRE1 (second series), active compounds read low): 0.996; normalized growth (locus YNL322C, strain KRE1, active compounds read low): 0.982; normalized growth (locus YNR049C, strain mso1, active compounds read low): 1.01; normalized growth (locus YNR052C, strain pop2, active compounds read low): 0.969; normalized growth (locus YOL006C, strain TOP1, active compounds read low): 0.788; normalized growth (locus YOL012C, strain htz1): 0.835; normalized growth (locus YOL147C, strain pex11, active compounds read low): 0.949; normalized growth (locus YOR001W, strain rrp6, active compounds read low): 1.01; normalized growth (locus YOR061W, strain CKA2, active compounds read low): 0.991; normalized growth (locus YOR069W, strain VPS5, active compounds read low): 0.977; normalized growth (locus YOR070C, strain gyp1, active compounds read low): 0.985; normalized growth (locus YOR080W, strain dia2, active compounds read low): 1.01; normalized growth (locus YOR083W, strain WHI5, active compounds read low): 0.987; normalized growth (locus YOR106W, strain vam3, active compounds read low): 1; normalized growth (locus YOR136W, strain idh2, active compounds read low): 0.966; normalized growth (locus YOR144C, strain elg1, active compounds read low): 0.958; normalized growth (locus YOR184W, strain ser1, active compounds read low): 0.848 (active); normalized growth (locus YOR265W, strain rbl2, active compounds read low): 1.01; normalized growth (locus YOR270C, strain vph1, active compounds read low): 0.907; normalized growth (locus YOR290C, strain snf2, active compounds read low): 0.985; normalized growth (locus YOR316C, strain cot1, active compounds read low): 0.947; normalized growth (locus YPL051W, strain arl3, active compounds read low): 0.981; normalized growth (locus YPL078C, strain atp4, active compounds read low): 0.979; normalized growth (locus YPL106C, strain sse1, active compounds read low): 1; normalized growth (locus YPL240C, strain hsp82, active compounds read low): 0.993; normalized growth (locus YPR119W, strain clb2, active compounds read low): 0.958; normalized growth (locus YPR141C, strain kar3, active compounds read low): 0.965; normalized growth (locus YPR163C, strain tif3, active compounds read low): 0.902 (active); normalized growth (locus YPR167C, strain met16, active compounds read low): 0.952; normalized growth (strain wtn01, active compounds read low): 0.936
